# MCF10A rereplic = inducers of DNA re-replication in MCF 10A breast cells | MCF 10A DNA re-replication, Hoechst nuclear intensity, 48 h | Potency, µM (top dose mostly 46.1 µM), without a hit: top-dose activity, positive = re-replication, most hits filed as activators | 350,000 tested, 2.9% active; further: potency means the concentration at half of the fitted maximal effect; % of control where 0% means no effect; nearly all actives have a fitted effect of over 50% in size
# PINK1 modulator = changes PINK1 expression; PINK1 immunofluorescence, high-content cytometry, 24 h; Potency, µM (highest dose often 76.6 µM), for inactives: at the top dose activation (PINK1 increase), most hits filed as activators; 410,000 tested, 0.2% active; AID 624263; active means well fitted activation curve with a large enough effect; inconclusive means small, poorly fitted or top-dose-only effect; cell line not stated here; further: potency means the concentration at half of the fitted maximal effect; % of control where 0% means no effect; nearly all actives have a fitted effect of over 65% in size
#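 Measures PINK1 amount and localization on or inside mitochondria by immunofluorescence. Stable cells get compounds at 5 concentrations for 24 hours before fixation and staining; CCCP controls included.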
# SW480 rereplic = induces DNA re-replication in SW480 colon adenocarcinoma cells; SW480 DNA re-replication, Hoechst DNA content imaging, 48 h; Potency, µM (series often up to 46.1 µM), for inactives: top-dose re-replication activation, hits mostly activators; 340,000 tested, 1.8% active; AID 624297; further: potency means the concentration at half of the fitted maximal effect; % of control where 0% means no effect; nearly all actives have a fitted effect of over 55% in size
#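 Image-based DNA-content assay: after two days of treatment, nuclei were labelled with the DNA dye Hoechst and imaged, and hits were compounds raising the count of nuclei showing high fluorescence intensity.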
# ATXN2 expr inh = inhibitors of ATXN2 expression; HEK-293 ATXN2-luciferase reporter, luminescence, 24 h; Potency, µM (top dose mostly 57 µM), inactives show top-dose activity change, negative = inhibition, most hits filed as inhibitors; 360,000 tested, 0.72% active; AID 1745845; further: potency means the concentration at half of the fitted maximal effect; on the % scale 0 is the no-effect control and ±100 the full control effect; nearly all actives have a fitted effect of over 55% in size
#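 ATXN2-luciferase reporter cells (luciferase flanked by upstream and downstream ATXN2 gene portions) were treated 24 h at 37 °C with compounds at up to 57 uM. SteadyGlo luminescence gave expression; GF-AFC fluorescence gave viability.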
# IL-1B inflam inh = inflammasome signaling inhibition, IL-1 beta readout. activity change, % at 57.5 µM. 360,000 tested, 4.7% active. THP-1 LPS/ATP IL-1B secretion, AlphaLISA, 16 h; stronger effect = lower value; in the data active means activity change below about -50%; inconclusive means mostly about -30% to -49%; further: on the % scale 0 is the no-effect control and ±100 the full control effect
#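 Secreted IL-1B measured by AlphaLISA bead assay after 16 h compound exposure of THP-1 cells; compounds (final up to 57.5 uM) added 1 h before LPS (250 ng/mL) and ATP (1.25 mM) stimulation; lower signal means less secretion.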
# ATXN viability = cell viability loss in ATXN counter-screen; S2 cells (HEK-293 line with an ATXN2-luciferase reporter) viability, CellTiter-Fluor protease fluorescence, 24 h; Potency, µM (doses to about 56.7 µM), hits mostly cytotoxic; 400,000 tested, 0.49% active; further: potency means the concentration at half of the fitted maximal effect; nearly all actives have a fitted effect of over 40% in size
# * marks the source's active call; other numbers are inactive results; i = inactive; u = inconclusive; x = not tested or not shown; [ ] = dose if it differs, or a comment. Compounds with a hit are over-represented: about 7.1% of the library has one in this group of screens. Unless noted, the call rests on the fitted dose curve; in most records, active means well fitted curve in the direction sought with a large enough effect; inconclusive means small, poorly fitted or top-dose-only effect, or another doubt; inactive means no such curve, though single readings can be large; an effect the other way counts as inactive or inconclusive.
SMILES,MCF10A rereplic,PINK1 modulator,SW480 rereplic,ATXN2 expr inh,IL-1B inflam inh,ATXN viability
C=CCn1c(SCc2c(C)noc2C)nc2cc(C(=O)O)ccc2c1=O,2.91µM*,20.0%[38.3 µM],u,10.6%,30.6,u
O=[N+]([O-])c1ccc(N/N=C/c2ccccc2)c(F)c1,5.8µM*,11.3%,u,69.5%,13.7,i
C=CCn1c(COc2ccc(Cl)cc2)nnc1SCC(=O)N/N=C/c1cccc(O)c1,7.4%,14.7%,-6.3%,-13.5%,1.2,u
C=CCn1c(COc2ccccc2)nnc1SC(C)C(=O)N/N=C/c1cc(Cl)ccc1O (centres undefined),u,-0.6%,u,14.1µM*,104.6,i
c1cncc(-c2cncnc2NC2CCNCC2)c1,x,-0.2%,x,x,x,x
CC(C)c1c(C(=O)NCc2ccncc2)cnn1-c1nccc(-c2cccs2)n1,x,-0.6%,x,x,x,i
CCCC(=O)NC(c1ccc(Cl)cc1Cl)c1ccc2cccnc2c1O (centres undefined),u,6.3%,0.651µM*,u,124.1,i
CCc1nc2ccc(C(=O)NCc3ccc(N(C)C)cc3)cc2nc1CC,x,-0.1%,x,x,x,x
O=C(/C=C/c1ccccc1)NCCSCc1ccc(Cl)cc1,16.9%,2.9%,-6.4%,-12.4%,10.1,i
Cc1ccc(N2CCn3c2nc2c3c(=O)n(CCc3ccccc3)c(=O)n2C)cc1C,x,0.1%,x,x,x,x
NCCCC[C@H]1CN=C(N)N1CCc1cccc2ccccc12,5.0%,-0.5%,9.2%,3.4%,-14.3,i
CCOC(=O)N=Nc1c2ccccc2c2nc3no[nH]c3nc12,u,-2.4%,u,u,-103.2*,x
Cc1cc(C(=O)OCC(=O)NC2CCCCC2C)c2ccccc2n1 (centres undefined),-5.9%,1.8%,-1.3%,-6.9%,0.0,i
COc1ccc(-n2c(NCCN(C)C)nc3sc4c(c3c2=O)CCCCC4)cc1,u,u,u,u,-4.9,u
CC1CC(C)CN(CCCNC(=O)CN2C(=O)CSc3ccc(S(=O)(=O)N4CCCCC4)cc32)C1 (centres undefined),1.4%,-1.0%,-1.1%,-12.6%,-60.0*,i
CC(=O)NC(c1ccco1)c1cc(F)c2cccnc2c1O (centres undefined),u,-1.0%,6.9%[9.22 µM],u,x,14.1µM*
Cc1ccc(Cl)cc1-c1cc(C(=O)NCc2cccc(Cl)c2)[nH]n1,x,u,x,u,-50.7*,u
Cc1ccc(-n2cc(CN3CCC(O)(c4ccccn4)CC3)c(-c3ccc(F)cc3)n2)cc1,u,-1.5%,u,1.5%,-103.0*,i
CCN(c1ccccc1)S(=O)(=O)c1cccc(C(=O)NCC(c2ccc(OC)cc2)N2CCCCC2)c1 (centres undefined),x,4.6%,x,x,-1.1,u
O=[N+]([O-])c1ccc(/C=N\O)o1,x,x,x,2.5%,x,i
COc1cc2c(cc1OC)C(c1cccc(C)c1)CC(=O)N2 (centres undefined),-6.0%,1.5%,4.11µM*,x,11.8,i
CNC(=O)c1c(NC(=O)c2ccc(S(=O)(=O)N3CCCCC3)cc2)sc2c1CCN(C(C)C)C2,28.2%,1.0%,u,-12.9%,32.6,i
COc1cc(-c2c(OC)cccc2OC)cc2c1OCCN(C(=O)CCC(=O)c1ccc(F)cc1)C2,x,2.8%,x,x,x,i
Cc1ccc(S(=O)(=O)Nc2cc(Br)cc3cccnc23)cc1,x,-0.3%,x,x,x,x
CCNC(=S)NNC(=O)c1cc(Br)cs1,3.0%,-1.1%,16.4µM*,-2.3%,6.2,i
SMILES,MCF10A rereplic,PINK1 modulator,SW480 rereplic,ATXN2 expr inh,IL-1B inflam inh,ATXN viability
COc1ccc(-c2cn3cccnc3n2)cc1NC(=O)COc1ccccc1,x,1.6%,x,x,x,x
OCCOCCN1CCN(C2=Nc3ccccc3Sc3ccccc32)CC1,-19.9%,-1.2%,-9.5%,-3.0%,-14.9,i
CCOC(=O)c1c[nH]c2c([N+](=O)[O-])cc(OC)cc2c1=O,22.1%,3.9%,16.4µM*,-38.0%,1.1,i
Cc1ccc(NC(=O)c2cc(-c3ccccc3)nn2-c2ccccc2)c(Br)c1,u,12.4%,-0.4%,9.0%,-2.8,i
CC12CN3CC(c4ccccc4)(CN(C1)C3c1ccc(Cl)cc1)C2=O (centres undefined),x,0.5%,x,-12.9%,x,i
COC(=O)C1=CN(CCCN2CCCC2=O)C=C(C(=O)OC)C1c1ccccc1C(F)(F)F,13µM*,2.3%,18.4µM*,4.1%,0.0,x
COCC(C)N=C1NN=C(c2c[nH]c3ccccc23)CS1 (centres undefined),-0.1%,-0.7%,-0.8%,x,-79.7*,i
Cc1ccc(C)c(N2CCN(S(=O)(=O)c3cc(C(=O)Nc4ccc(Oc5ccccc5)cc4)ccc3F)CC2)c1,x,-1.3%,x,x,x,x
CCCCC(CC)Cn1c(O)c(/C=C2\C=NN=C2c2ccccc2)sc1=S (centres undefined),u,-2.2%,3.2%,u,-104.2*,x
Nc1ccc2c(c1)C(=NO)c1cc([N+](=O)[O-])ccc1-2,11.0%,-1.1%,10.3µM*,u,-73.4*,u
CCCN(Cc1cccs1)C(=O)Nc1ccc(Br)c(C)c1,x,-0.8%,x,x,x,x
CCCCCCCCN1C(=O)[C@H](CC(=O)N2CCN(C(=O)C3CC3)CC2)C[C@@]2(C(=O)OC)CCCCC=C12,x,-0.4%,x,u,-51.4*,u
CCN(CC(=O)Nc1ccc(OC)cc1)CC(=O)Nc1cccc(S(=O)(=O)N2CCOCC2)c1,x,2.7%,x,x,-7.4,u
CCCn1c(-c2ccc(S(=O)(=O)N3CCOCC3)cc2)csc1=Nc1ccc(OCC)cc1,x,4.2%,x,11.7%,x,i
C=CCNC(=O)/C(C#N)=C/c1c(N2CC(C)OC(C)C2)nc2ccccn2c1=O (centres undefined),u,-0.6%,16.4µM*,-13.9%,-0.1,x
CC(C)=C[C@H]1C[C@H](C)[C@H]2CC[C@H](C)c3c(O[C@@H]4OC[C@@H](O)[C@H](O)C4O)c(O)c(C)c1c32 (some centres undefined),20.6µM*,-1.1%,-92.2%[9.22 µM],u,-74.2*,u
CCOC(=O)COc1ccc(/C=C/[N+](=O)[O-])c(OCC(=O)OCC)c1,u,-0.8%[38.3 µM],u,8.91µM*,-96.7*,10µM*
COc1cccc(Nc2nc(-c3ccccc3)nc3ccccc23)c1,u,15.0%,u,-18.8%,-73.0*,i
CCNCC(=O)N1c2ccccc2CCc2ccc(NC(=O)OCC)cc21,-19.3%,9.9%,0.0%,-30.7%,-69.4*,i
Cc1ccc(CSCc2ccc(C(=O)NCCC(C)C)o2)cc1,u,4.7%,5.6%,5.7%,-66.1*,i
COc1ccc(Nc2nc(C)nc3c2nnn3Cc2ccccc2)cc1OC,12.9%,5.2%,-0.6%,-13.8%,-10.9,i
CCc1ccc(NC(=O)COCc2cc(-c3ccc(F)cc3)on2)cc1,x,-0.4%,x,12.5%,x,i
O=c1c2c3c(sc2nc(N2CCNCC2)n1CCc1ccccc1)CCCCC3,-2.4%,2.1%,-7.0%,-29.4%,-55.3*,i
